The values below come from PubChem BioAssay (NCI).

About 83,000 compounds went through this panel and 20% of them were active in at least one assay; those are over-represented in the sample as a whole.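 Single-concentration screen, 48 h exposure, 96-well plates. Endpoint: percent growth. Below 10 = active.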 Activity calls are given as the source filed them.

For this test, the system named is HS 578T breast. As to the kind of experiment: NCI-60 one-dose screen, 48 h (100 = growth as untreated, 0 = no growth, -100 = all killed). The note with it: 10 µM unless noted.
For the compound `CCN1C(=O)N(CC)C2C1NN=c1s/c(=C\c3cc4ccccc4[nH]3)c(=O)n12` (centres undefined), the growth is 13.8% (inactive).

For `CCN(CC)CCCNCc1cc(-c2ccccc2)nc2cc(Cl)ccc12`, the growth was 24.2% (inactive).

In the case of `CC[C@H](CC[C@@H](C)[C@H]1CC[C@H]2[C@@H]3CC[C@@H]4CC(=O)/C(=C\c5ccncc5)C[C@]4(C)[C@H]3CC[C@]12C)C(C)C`, the growth is 98.8% (inactive).

Turning to `CCN(CC)c1ccc(/C=N\NC(=O)c2cccc(Nc3ccnc(C(F)(F)F)c3)c2)c(O)c1`, the growth was 57.8% (inactive).

Consider `Cc1cscc(C)c1=S`, for which the growth is 122% (inactive).

Regarding `COC(=O)/C=C1/SC(=Nc2cccc(Cl)c2)N(CCc2c[nH]c3ccc(O)cc23)C1=O`, the growth is 27.7% (inactive).

For the compound `O=C(CCCCCCCCC(=O)N/N=C\c1cc(Cl)ccc1O)N/N=C\c1cc(Cl)ccc1O`, the growth was 66.3% (inactive).

As for `COc1ccc(/C=C/C(=O)c2cc3c(N)c(C(=O)Nc4ccc(OC)cc4)sc3nc2C)cc1`, the growth was 8.09% (active).

Take `CCCCCCOC(=O)CC1=C(C)/C(=C/c2[nH]c(-c3ccc[nH]3)cc2OC)N=C1C`: the growth is -27% (active).

As to `Cc1ccc(O)c(NC(=O)c2ccc(CNc3ccnc(C(F)(F)F)c3)cc2)c1`, the growth was 85.4% (inactive).

On to `O=C1/C(=C/c2ccc(Br)cc2)COc2ccc(O)c(O)c21`, for which the growth was 11.9% (inactive).

On to `O=C(/C=C/C12c3ccccc3C(c3ccccc31)C1C(=O)NC(=O)C12)c1ccc(F)cc1` (centres undefined), for which the growth is 23.7% (inactive).

Take `Cc1ccc(C)c2c1C(O)(C#Cc1ccccc1)c1ccccc1C2(O)C#Cc1ccccc1` (centres undefined): the growth was 72.5% (inactive).

As to `C(/C=C/c1ccccc1)=Nc1ccc(CCc2ccc(N=C/C=C/c3ccccc3)cc2)cc1`, the growth is 108% (inactive).

Take `O=C(Cn1nnc2ccccc21)Nc1ccc(-c2nc3ccccc3s2)cc1`: the growth was 112% (inactive).

In the case of `CCCCCCCC/C=C\CCCCCCCCOc1ccc(CC(=O)NCC[N+](C)(C)C)cc1`, the growth is 76.7% (inactive).

With `COc1cc(/C=C2\CN(S(=O)(=O)c3ccc(C)cc3)C/C(=C\c3cc(CN4CCCCC4)c(O)c(OC)c3)C2=O)cc(CN2CCCCC2)c1O`, the growth was -33.4% (active).

For the compound `Cc1ncc(C(=O)Nc2ccc(CN3CCN(C)CC3)c(C(F)(F)F)c2)cc1C#Cc1cnc(N)c2ccncc12`, the growth is -19% (active).

With `COc1cc(C2=NN(C(C)=O)C(c3ccc(N(C)C)cc3)C2)cc(OC)c1OC` (centres undefined), the growth was 84.7% (inactive).

As for `COC1=CC(c2ccc[nH]2)=N/C1=C\c1[nH]c(C)c(CC(=O)OCc2ccccc2)c1C`, the growth was -6.47% (active).

Regarding `CCOC(=O)CSc1nc2sc3c(c2c(=O)n1-c1ccc([N+](=O)[O-])cc1)CCCCC3`, the growth is 39.7% (inactive).

For `CN(C)c1ccc(C(=NO)c2ccc(N(C)C)cc2)cc1`, the growth was 51.1% (inactive).

Consider `Cc1ccc(C(=O)c2ccc(CC(=O)N/N=C/c3ccc(O)cc3O)n2C)cc1`, for which the growth is 74.9% (inactive).

In the case of `N#C/C(=C\c1ccc(Br)cc1)c1cc2ccccc2[nH]1`, the growth was 98.4% (inactive).

On to `COc1ccc(-c2cn(-c3ccc(Cl)cc3)c(SCC(=O)c3ccc([N+](=O)[O-])cc3)n2)cc1`, for which the growth is 41% (inactive).

Take `COc1ccc(Cc2nnc(Nc3nc4ccccc4s3)s2)cc1`: the growth is 94.6% (inactive).

As to `CCOC(=O)c1ccc2c(c1)c1c(C)c3ccncc3c(C)c1n2C`, the growth is -4.98% (active).

Regarding `Cc1nc2sc(C(=O)Nc3cccc(Cl)c3)c(N)c2cc1C(O)c1ccccc1` (centres undefined), the growth is 19% (inactive).

With `COc1ccc(C2CC(c3ccc(Nc4nc(Nc5ccc(F)cc5)nc(Nc5ccc(F)cc5)n4)cc3)=NN2C(C)=O)cc1` (centres undefined), the growth is 111% (inactive).

`N#Cc1c(NC(=O)c2cccs2)[n+]([O-])c2ccc(Cl)cc2[n+]1[O-]`: the growth is 56.9% (inactive).

On to `CC(C)(C)c1cc(C=Nc2cccc(C(F)(F)F)c2)c(O)c(C(C)(C)C)c1`, for which the growth was 102% (inactive).

For the compound `N=c1sc(Cc2cc(Cl)ccc2Cl)cn1CC(=O)c1ccccc1`, the growth was 59.2% (inactive).

On to `COc1ccc(Nc2ncc(C(N)=O)c(NCCCNC(=O)C3CCC3)n2)cc1`, for which the growth was 71.5% (inactive).

For `Cc1nn(-c2ccccc2)c(/N=C/N(C)C)c1/C=C/C(=O)c1ccc(Cl)cc1`, the growth is 92.2% (inactive).

Consider `COc1ccc2cc(-c3ccc(-c4ccc(C(=N)N)s4)s3)ccc2c1`, for which the growth is 90.3% (inactive).

On to `O=C1c2cccnc2C(=O)c2c1c(C(=O)OCCCN1CCCCC1)c1ccccn21`, for which the growth is -16% (active).

Consider `O[C@@H](c1cc(C(F)(F)F)nc2c(C(F)(F)F)cccc12)[C@H]1CCCCN1`, for which the growth was 58.2% (inactive).

For the compound `Cc1[nH]c(/C=C/C(=O)c2ccc(C(F)(F)F)c(F)c2)c(C)c1C(=O)NCC(C)C`, the growth is 97.9% (inactive).

With `CCCCCCCCn1ccc2cc(NC(=O)Cn3cc(CN4CCCCCC4)nn3)ccc21`, the growth is 65.7% (inactive).
